This is an account of results in PubChem BioAssay (NCI).

This is part of a sample that, as a whole, favours compounds with a hit. Of some 83,000 tested, about 20% had one in any assay.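 How to read the values: 0–100, growth inhibition (40 = 60% inhibited); 0, no net growth; -100 to 0, cell death (-40 = 40% of starting cells died; -100 = all dead).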 A number with no mark means an inactive call. Active and inactive are the calls of the source. How the source made its calls: active means growth percent below 10; inactive means the rest.

Among the test systems are SR leukemia; RPMI-8226 leukemia; OVCAR-8 ovarian; OVCAR-5 ovarian; OVCAR-4 ovarian; SK-OV-3 ovarian; IGROV1 ovarian; OVCAR-3 ovarian; HS 578T breast; NCI/ADR-RES ovarian; T-47D breast; BT-549 breast; MDA-MB-435 melanoma; SW-620 colon; MCF7 breast; HCT-116 colon; HCC-2998 colon; KM12 colon.
Holding throughout (experiment): NCI-60 one-dose screen, 48 h (100 = growth as untreated, 0 = no growth, -100 = all killed)
Holding throughout (conditions): 10 µM unless noted

Regarding `CN1CCN(Cc2ccc(NC(=O)c3cncc(C#Cc4cncc5nccnc45)c3)cc2C(F)(F)F)CC1`, the growth with SR leukemia was 63.7%; in the assay on RPMI-8226 leukemia it was 36.9%; in the assay on OVCAR-8 ovarian it was 62.1%; in the assay with OVCAR-5 ovarian, 36.4%; in the assay on OVCAR-4 ovarian, 38.9%; in the assay with SK-OV-3 ovarian, 74.7%. Also, the growth with IGROV1 ovarian is 22.2%; in the assay with OVCAR-3 ovarian it was 69.9%; with HS 578T breast, 39.6%; in the assay with NCI/ADR-RES ovarian, 72.4%; in the assay with T-47D breast, 46.5%; in the assay on BT-549 breast, 82.8%. For the same compound, the growth with MDA-MB-435 melanoma was 21.9%; in the assay on SW-620 colon it was 26.4%; in the assay with MCF7 breast, 33.8%; in the assay with HCT-116 colon it was 20.2%; in the assay on HCC-2998 colon it was 33.6%; with KM12 colon, 13.9%.

Consider `O=C1/C(=C/c2ccc(Cl)c(Cl)c2)CN(C(=O)CCN2CCC(=NO)CC2)C/C1=C\c1ccc(Cl)c(Cl)c1`, for which the growth was -14% (active) with SR leukemia; -37.2% (active) in the assay on RPMI-8226 leukemia; -95.5% (active) in the assay on OVCAR-8 ovarian; -71.3% (active) in the assay on OVCAR-5 ovarian; -96.6% (active) with OVCAR-4 ovarian; -55.7% (active) in the assay with SK-OV-3 ovarian. For the same compound, the growth is -63.3% (active) in the assay with IGROV1 ovarian; -97.8% (active) in the assay with OVCAR-3 ovarian; -28.5% (active) with HS 578T breast; -60.2% (active) in the assay on NCI/ADR-RES ovarian; -79.9% (active) with T-47D breast; -87.9% (active) in the assay on BT-549 breast. For the same compound, the growth in the assay with MDA-MB-435 melanoma was -93.8% (active); in the assay on SW-620 colon, -62.9% (active); in the assay on MCF7 breast, -53.8% (active); in the assay with HCT-116 colon it was -47.1% (active); with HCC-2998 colon it was -77.1% (active); in the assay with KM12 colon, -80.9% (active).

On to `O=C(/C=C/c1ccc(Cl)cc1)/C=C/c1cc2ccccc2[nH]c1=O`, for which the growth in the assay with SR leukemia is 1.79% (active); with RPMI-8226 leukemia, -22.2% (active); with OVCAR-8 ovarian, -11.5% (active); in the assay with OVCAR-5 ovarian, 128%; with OVCAR-4 ovarian it was 84.1%; in the assay on SK-OV-3 ovarian it was 99.9%. The growth is 78.8% in the assay on IGROV1 ovarian; 15.9% in the assay on OVCAR-3 ovarian; 91.2% in the assay on HS 578T breast; 86% in the assay with NCI/ADR-RES ovarian; 48.7% in the assay with T-47D breast; 44.6% in the assay on BT-549 breast. Also, the growth in the assay on MDA-MB-435 melanoma was -1.71% (active); in the assay with SW-620 colon, 8.48% (active); with MCF7 breast, 5.22% (active); in the assay with HCT-116 colon it was -55.7% (active); in the assay on HCC-2998 colon, 73%; in the assay with KM12 colon, 28.3%.

Regarding `CCC(=O)Oc1ccc(/C(=C(\C)c2ccccc2)c2ccc(OCCN(CC)CC)cc2)cc1`, the growth in the assay on SR leukemia is 43.9%; with RPMI-8226 leukemia, 68.2%; with OVCAR-8 ovarian it was 87.9%; with OVCAR-5 ovarian, 91.7%; with OVCAR-4 ovarian it was 87.5%; in the assay with SK-OV-3 ovarian, 91.4%. Also, the growth with IGROV1 ovarian was 92.7%; in the assay with OVCAR-3 ovarian it was 97.8%; in the assay on HS 578T breast, 51.9%; in the assay on NCI/ADR-RES ovarian, 93%; in the assay on T-47D breast, 43.8%; with BT-549 breast, 86.3%. Moreover, the growth with MDA-MB-435 melanoma was 76.1%; in the assay on SW-620 colon, 79.4%; in the assay with MCF7 breast, 37.9%; in the assay on HCT-116 colon, 62.1%; in the assay with HCC-2998 colon, 103%; in the assay on KM12 colon, 80.3%.

Take `CN1CCCCC1CCN1c2ccccc2Sc2ccc(Br)cc21` (centres undefined): the growth with SR leukemia is -32% (active); in the assay on RPMI-8226 leukemia it was 46%; with OVCAR-8 ovarian, 62.3%; in the assay on OVCAR-5 ovarian, 85.9%; with OVCAR-4 ovarian, 59.4%; in the assay with SK-OV-3 ovarian, 69.6%. Also, the growth in the assay with IGROV1 ovarian was 35.9%; in the assay on OVCAR-3 ovarian it was 77.9%; in the assay with HS 578T breast, 81%; in the assay on NCI/ADR-RES ovarian it was 73.2%; with T-47D breast, 77.9%; in the assay with BT-549 breast it was 68.5%. For the same compound, the growth with MDA-MB-435 melanoma is 20.4%; with SW-620 colon it was 79.6%; in the assay on MCF7 breast it was 21%; in the assay with HCT-116 colon, 28.8%; in the assay with HCC-2998 colon, 51.3%; with KM12 colon it was 60.7%.

Regarding `Cc1cc(N/N=C/c2nc(-c3ccc(Cl)cc3)oc2C)c2cc(Cl)ccc2n1`, the growth in the assay on SR leukemia is -6.42% (active); with RPMI-8226 leukemia, -35.5% (active); in the assay on OVCAR-8 ovarian, 10.4%; with OVCAR-5 ovarian, 87.2%; in the assay with OVCAR-4 ovarian, -84.5% (active); in the assay with SK-OV-3 ovarian, 100%. Further, the growth in the assay on IGROV1 ovarian is 66.3%; in the assay with OVCAR-3 ovarian, -34.3% (active); with HS 578T breast, 73.1%; with NCI/ADR-RES ovarian it was 18%; in the assay with T-47D breast, 77%; in the assay on BT-549 breast it was 91.2%. Further, the growth in the assay with MDA-MB-435 melanoma is -29.7% (active); in the assay on SW-620 colon it was -69.3% (active); with MCF7 breast it was -86.2% (active); with HCT-116 colon, -47.1% (active); in the assay on HCC-2998 colon, 103%; in the assay with KM12 colon, 53.6%.

Regarding `CC/C=C\C[C@H](O)C/C=C1/C(=O)C=C[C@@H]1C/C=C\CCCC(=O)NC(C)C`, the growth in the assay on SR leukemia is -24.9% (active); in the assay with RPMI-8226 leukemia, -5.29% (active); with OVCAR-8 ovarian, -12.5% (active); with OVCAR-5 ovarian, 41.6%; in the assay with OVCAR-4 ovarian it was 35.6%; with SK-OV-3 ovarian, 21.4%. In addition, the growth in the assay on IGROV1 ovarian is 14.8%; with OVCAR-3 ovarian, -6.93% (active); in the assay with HS 578T breast it was 46.6%; with NCI/ADR-RES ovarian, 15.9%; in the assay with T-47D breast it was 11.4%; with BT-549 breast it was 0.828% (active). Further, the growth is 5.43% (active) with MDA-MB-435 melanoma; 11.7% with SW-620 colon; 14.4% in the assay with MCF7 breast; -54.3% (active) in the assay on HCT-116 colon; -55.5% (active) in the assay with HCC-2998 colon; -43.5% (active) with KM12 colon.

Turning to `N#CC1=C(N)Oc2c(ccc3ccccc23)C1c1cccs1` (centres undefined), the growth with SR leukemia was -11.2% (active); in the assay with RPMI-8226 leukemia, -17.3% (active); in the assay on OVCAR-8 ovarian it was 17.2%; in the assay on OVCAR-5 ovarian it was 34.9%; in the assay with OVCAR-4 ovarian, 12.6%; with SK-OV-3 ovarian, 5.5% (active). In addition, the growth in the assay with IGROV1 ovarian is 60.3%; in the assay on OVCAR-3 ovarian, -38.8% (active); in the assay with HS 578T breast it was 22.3%; in the assay on NCI/ADR-RES ovarian, 14.5%; in the assay on T-47D breast, 64.3%; with BT-549 breast, 25%. In addition, the growth in the assay on MDA-MB-435 melanoma is -31% (active); with SW-620 colon it was 23.8%; in the assay on MCF7 breast it was 7.97% (active); in the assay on HCT-116 colon, 8.25% (active); in the assay on HCC-2998 colon it was 16.7%; in the assay on KM12 colon, 4.37% (active).
